Compound activity (PubChem BioAssay)
In the library only some 15% were active in any assay of this set; here they are far more common.
Pf growth 96h – P. falciparum growth inhibition at 96 hour, primary screen for plastid delayed-death inhibitors; AID 504834; P. falciparum luciferase reporter growth, 96 h; actives 6.9% (n = 320,000); Potency, µM (series often up to 28.7 µM), hits mostly inhibitors
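Parasite growth measured via integrated firefly luciferase reporter in P. falciparum. Infected erythrocytes at 2% hematocrit, 0.05% parasitemia final were treated 96 hours at 37 C under 5% CO2, and luminescence was read.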
HCV inhibitor – HCV inhibition; Huh7.5.1 HCVcc-Cre infection, luciferase reporter, 44 h; Potency, µM (titrated, usually from 41.8 µM), most hits filed as inhibitors; actives 3.4% (n = 340,000); AID 651820
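Luciferase read-out (15 sec integration) after a 15 min room-temperature substrate step quantifies HCVcc-Cre infection. Cells, 1,000 per well, had compound added 4 h post-plating, then virus at ~0.5 moi, and were cultured 44 h.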
Sm TGR block – S. mansoni TGR enzyme inhibition. Q962Y6. purified TGR, DTNB reduction, TNB absorbance 405 nm. Potency, µM (highest dose often 114 µM), most hits filed as inhibitors. actives 3% (n = 360,000). AID 485364; further: nearly all actives have a fitted effect of over 60% in size
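Kinetic colorimetric format: TGR-catalysed, NADPH-driven DTNB reduction monitored via TNB absorbance. Enzyme dispensed at 20 nM; compound exposure 15 min at room temperature before reaction start.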
Pf growth 48h – P. falciparum growth inhibition at 48 hours (one generation). P. falciparum luciferase growth in erythrocytes, 48 h. Potency, µM (series often up to 28.7 µM), actives largely listed as inhibitors. actives 5.9% (n = 310,000). AID 504832
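In quantitative HTS format, infected erythrocytes bearing luciferase-reporter parasites were treated for a single generation at 37 C. Luminescence after adding detection reagent served as the growth measure.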
SARS PLpro yeast – blocks SARS-CoV papain-like protease in a yeast assay. S. cerevisiae expressing SARS-CoV PLpro, growth rescue. Potency, µM (doses to about 32.9 µM), actives largely listed as activators. actives 0.19% (n = 330,000). AID 485353; calls by dose curve; further: nearly all actives have a fitted effect of over 55% in size
HCMV antiviral – inhibitors of human cytomegalovirus | activity change, negative = inhibition, % at 57.5 µM | HFF cells, HCMV-luciferase reporter, 72 h; hits give low values | AID 1259415 | actives 4.5% (n = 410,000); in the data active means activity change below about -60%; inconclusive means no clear call, values can overlap the other calls; inactive means above about -39%
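Cell-based, HFFs, 1000 cells/well, 16 h 37C; cpds in DMSO + HCMV-luc, MOI 1 PFU/cell; 72 h 37C; OneGlo luminescence after 5 min RT; norm. to buffer vs Salinomycin 10uM.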
Hits are given with their value; [ ] = remark or other dose. Unless noted, the call rests on the fitted dose curve; in most records, active means well fitted curve in the direction sought with a large enough effect; inconclusive means small, poorly fitted or top-dose-only effect, or another doubt; inactive means no such curve, though single readings can be large; an effect the other way counts as inactive or inconclusive.

CCc1ccc(-n2c(=O)c3c(C)c(C)sc3n(CC(=O)NCC3CCCO3)c2=O)cc1 (centres undefined) was read as Pf growth 96h inactive, HCV inhibitor inactive, Sm TGR block inactive, Pf growth 48h inactive, SARS PLpro yeast inactive and HCMV antiviral inconclusive.
`CCOc1ccc(NC(=O)CN(C)C(=O)c2cn(-c3ccc(F)cc3)nc2-c2cccc(OC)c2)cc1OCC` gave Pf growth 96h inconclusive, HCV inhibitor inconclusive, Sm TGR block inactive, Pf growth 48h 12µM, SARS PLpro yeast inactive and HCMV antiviral inactive.
`COc1cc(/C=N/NC(=O)c2nnn(-c3nonc3N)c2C(C)C)ccc1OCc1ccccc1` gave Pf growth 96h 9.3µM, HCV inhibitor 14µM, Sm TGR block inactive, Pf growth 48h inconclusive, SARS PLpro yeast inactive and HCMV antiviral inactive.
`CC(=O)Oc1c(Br)cc(N(C(C)=O)S(=O)(=O)c2ccccc2)c2ccccc12` gave Pf growth 96h inconclusive, HCV inhibitor inconclusive, Sm TGR block 3.5µM, Pf growth 48h 3.3µM, SARS PLpro yeast inactive and HCMV antiviral inactive.
`COc1ccc(C(=O)Nc2ccnn2C2CCN(C(=O)c3cc(C)on3)CC2)cc1` gave Pf growth 96h inactive, HCV inhibitor inactive, Sm TGR block inactive, Pf growth 48h inactive, SARS PLpro yeast inactive and HCMV antiviral inactive.
Screening O=C(CCCNC(=O)c1ccc(Cl)cc1)NCc1ccccc1F returned Pf growth 96h inactive, HCV inhibitor inactive, Sm TGR block inactive, Pf growth 48h inactive, SARS PLpro yeast inactive and HCMV antiviral inactive.
Screening CCc1c(C)c2cc(Cl)c(O)c(CN3CCCC3)c2oc1=O returned Pf growth 96h inactive, HCV inhibitor inactive, Sm TGR block inactive, Pf growth 48h inactive, SARS PLpro yeast inactive and HCMV antiviral inactive.
`CC(C)CC(c1nnnn1C1CCCC1)N1CCN(C(=O)c2ccco2)CC1` (centres undefined) gave Pf growth 96h 9.28µM, HCV inhibitor inconclusive, Sm TGR block inactive, Pf growth 48h inactive, SARS PLpro yeast inactive and HCMV antiviral inactive.
For COc1ccc(C)cc1N(C(=O)c1ccc(F)cc1)c1nc2ccccc2s1 the results were Pf growth 96h inconclusive, HCV inhibitor inconclusive, Sm TGR block inactive, Pf growth 48h inconclusive, SARS PLpro yeast inactive and HCMV antiviral inactive.
CCc1nc(C)ccc1OCC(=O)N1CCc2c([nH]c3ccccc23)C1c1ccccn1 (centres undefined) was read as Pf growth 96h inactive, HCV inhibitor inconclusive, Sm TGR block inactive, Pf growth 48h inactive, SARS PLpro yeast inactive and HCMV antiviral inactive.
Screening Cc1ccc(C)c(Nc2nn3c(=O)c4ccc(C(=O)N(C)Cc5ccccc5)cc4nc3s2)c1 returned Sm TGR block inactive and HCMV antiviral inactive.
`CCCCC1(Cc2cccc([N+](=O)[O-])c2)C(=O)N(c2ccccc2)N(c2ccccc2)C1=O` gave Pf growth 96h inconclusive, HCV inhibitor 6.3µM, Sm TGR block inactive, Pf growth 48h 3.7µM, SARS PLpro yeast inactive and HCMV antiviral -64.
For CN(C)c1cccc2c(S(=O)(=O)NC(=O)[C@H]3O[C@@H](n4cnc5c(N)ncnc54)[C@H](O)[C@@H]3O)cccc12 the results were HCMV antiviral inactive.
C[C@@H]1CN([C@H](C)CO)C(=O)c2cc(Br)cnc2O[C@H]1CN(C)C(=O)Cc1ccccc1 was read as HCMV antiviral inactive.
For COc1ccc(NC(=O)COc2ccccc2C#N)c(S(=O)(=O)N2CCCCC2)c1 the results were Pf growth 96h inconclusive, HCV inhibitor 10µM, Sm TGR block inactive[11.4 µM], SARS PLpro yeast inactive and HCMV antiviral inactive.
For Cc1c(/C=C(\C#N)C(=O)Nc2cccc(Cl)c2)c2ccccc2n1Cc1ccccc1Cl the results were Sm TGR block inactive and HCMV antiviral inactive.
C=CCSC1=N/C(=C\c2ccc(C)o2)C(=O)S1 was read as Pf growth 96h inactive, HCV inhibitor inactive, Sm TGR block 39.8µM, SARS PLpro yeast inactive and HCMV antiviral inactive.
Screening O=C(c1ccccc1-n1cccn1)N1CCc2c([nH]c3ccccc23)C1c1ccccn1 (centres undefined) returned Pf growth 96h 4.7µM, HCV inhibitor inactive, Sm TGR block inactive, Pf growth 48h inconclusive, SARS PLpro yeast inactive and HCMV antiviral inconclusive.
COc1ccc(NC(=O)C2CCCN2C(=O)Nc2ccccc2)cc1OC (centres undefined) was read as Pf growth 96h inconclusive, HCV inhibitor inconclusive, Sm TGR block inactive, Pf growth 48h inactive, SARS PLpro yeast inactive and HCMV antiviral inactive.
For CCN(c1ccc(OC)cc1)S(=O)(=O)c1ccc(-c2ccc(=O)[nH]n2)o1 the results were Pf growth 96h inactive, HCV inhibitor inactive, Sm TGR block inactive, Pf growth 48h inactive, SARS PLpro yeast inactive and HCMV antiviral -63.5.
COc1ccccc1OCC(=O)Nc1cc(Cl)ccc1Oc1ccccc1 was read as Pf growth 96h inactive, HCV inhibitor inactive, Sm TGR block inactive, Pf growth 48h inactive, SARS PLpro yeast inactive and HCMV antiviral inactive.
`O=c1c2c(nc3nc(CCc4ccccc4)[nH]n13)CCC2` gave Pf growth 96h inconclusive, HCV inhibitor inactive, Sm TGR block inactive, Pf growth 48h inactive, SARS PLpro yeast inactive and HCMV antiviral inactive.
For O=C(Nc1cccc(-n2cnnn2)c1)c1ccc(OC(F)(F)F)cc1 the results were Pf growth 96h inactive, HCV inhibitor inactive, Sm TGR block inactive, Pf growth 48h inactive, SARS PLpro yeast inactive and HCMV antiviral inactive.
`CCc1ccc(C(O)(C(C)C)C(CN2CCOCC2)c2ccccc2)cc1` (centres undefined) gave Pf growth 96h inactive, HCV inhibitor inconclusive, Sm TGR block inactive, Pf growth 48h 5.2µM, SARS PLpro yeast inactive and HCMV antiviral -77.
COc1cccc(C(C(=O)NC2CCCC2)N(C(=O)c2ccco2)c2ccc(-n3cnnn3)c(C)c2)c1OC (centres undefined) was read as Pf growth 96h inactive, HCV inhibitor inactive, Sm TGR block inactive, Pf growth 48h 9.3µM, SARS PLpro yeast inactive and HCMV antiviral inconclusive.
O=C(N1CCCC1)N1CCN(c2ncnc3c(-c4ccc(Cl)cc4)nsc23)CC1 was read as Pf growth 96h 1.9µM, Sm TGR block inactive, Pf growth 48h inactive and SARS PLpro yeast inactive.
`N#CC1=C2SCN(Cc3ccco3)CN2C(=O)CC1c1ccc(Cl)cc1` (centres undefined) gave Pf growth 96h inconclusive, HCV inhibitor inactive, Sm TGR block inactive, Pf growth 48h inconclusive, SARS PLpro yeast inactive and HCMV antiviral inactive.
CCN(CC)CCN1C(=O)C(O)=C(C(=O)c2cccs2)C1c1ccccn1 (centres undefined) was read as Pf growth 96h inactive, Sm TGR block inconclusive, SARS PLpro yeast inactive and HCMV antiviral inactive.
COC(=O)C(c1ccccc1)(c1cn(C)c2cc(Br)ccc12)C(Nc1ccccc1)c1ccccc1 (centres undefined) was read as HCMV antiviral inactive.
